The full list was thinned out, with hits kept by preference.
KDM5B inhibitor – blocks human KDM5B histone demethylase activity | Q9UGL1 | KDM5B demethylase, FDH-coupled NADH fluorescence (FDH is formaldehyde dehydrogenase) | Potency, µM (titrated, usually from 57.7 µM), usual class: inhibitors | 2.6% of 220,000 active | AID 1347165; active means well fitted inhibition curve with a large enough effect; further: 0% is about no effect; nearly all actives have a fitted effect of over 70% in size
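KDM5BΔAP (200 nM final) in 50 mM HEPES pH 7.5, 0.01% Tween-20 was preincubated 10 min at RT with compound over a concentration range. Substrate mix (H3K4me3 12.5 µM, α-KG 25 µM, Fe²⁺, ascorbate, NAD⁺, FDH) was added, and NADH fluorescence change over 30 min gave dose-response curves.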
* hit, by the source's call; i = inactive. Potency means the concentration at half of the fitted maximal effect.

SMILES	KDM5B inhibitor
CCOc1ccccc1C(=O)NCc1nnc2c(-c3nc(C4CC4)no3)cccn12	i
CC(OC(=O)c1nn(-c2ccccc2)c(=O)c2ccccc12)C(=O)N1CCCCCC1 (stereo not drawn)	i
COCCNC(=O)CCc1c(C)nn(-c2cccc(C)c2)c1Oc1ccccc1	i
CCOC(=O)CN(CC1CC1)C(=O)Cc1ccc(C)s1	i
COCC(=O)NC[C@H]1CCN(Cc2ccc(Cl)cc2)C[C@H]1N(C)C	i
CN1C[C@@H](NS(=O)(=O)Cc2ccccc2)C[C@H]1c1nc(-c2ccccc2)no1	i
COc1ccccc1CC(=O)NCc1nnc2ccc(-c3ccccc3)nn12	i
COc1ccc(NC(=O)CCn2nc(-c3ccc(Cl)cc3)c3ccccc3c2=O)cc1C(N)=O	i
Cc1cnc(NC(=O)c2ccc3c(c2)OCCN(c2ccccc2)C3)s1	28.2µM*
Cc1nn(-c2ccc(F)cc2)c(Oc2ccc(F)cc2F)c1CCC(=O)NCc1ccco1	i
CSc1ccc(NC(=O)N2CCc3nc4cc(-c5ccccc5)[nH]n4c(=O)c3C2)cc1	25.1µM*
CC(C)Oc1ccc(C(=O)NC2CCN(c3cnn(CC4CC4)c(=O)c3)CC2)cc1	i
O=C(c1ccccn1)N1CC2CC(C1)[C@H]1CCCC(=O)N1C2 (stereo partly drawn)	i
CCCOc1ccccc1C(=O)N(Cc1ccc(C)cc1)C1CCS(=O)(=O)C1 (stereo not drawn)	i
Cc1cccc(N2CCN(C(=O)c3noc4c3CCc3sccc3-4)CC2)c1C	i
CCNC(=O)COC(=O)c1ccc2c(=O)n3c(nc2c1)CCCCCC3	i
O=S(=O)(NCCCO)c1ccc(Cl)c2ccccc12	i
Cn1cc([C@@H](NC(=O)c2cc(=O)n(-c3ccccc3)[nH]2)C2CC(O)C2)cn1 (stereo partly drawn)	i
O=C(NCc1nnc2ccc(-c3ccccc3)nn12)c1cc(Cl)ccc1F	25.1µM*
O=C(NCc1nnc2cc(-c3nc(C4CC4)no3)ccn12)C1CCC1	25.1µM*
Cc1ccccc1OCCSCc1ccc(C(N)=O)cc1	i
CCC(=O)N1CC(C(=O)Nc2ccccn2)C2(CCOCC2)C1 (stereo not drawn)	i
COc1cccc(-c2ccc(N3CCCCCC3)nn2)c1OC	i
COc1ccc(-c2noc(CSc3nnc(C)n3-c3ccccc3)n2)c(OC)c1	i
O=C(CCc1ncc(-c2ccccc2)o1)Nc1ccccn1	i
SMILES	KDM5B inhibitor
Cc1cccc(CCCNC(=O)C2CC(=O)N(Cc3cccnc3)C2)c1 (stereo not drawn)	i
COc1ccccc1NS(=O)(=O)c1cccc(C(=O)N2CCc3sccc3C2)c1	i
O=C1NC(C(=O)NCc2ccc(OC(F)(F)F)cc2)Cn2cccc21 (stereo not drawn)	i
CCCCn1c(=O)[nH]c(=O)c2c1nc(CN1CCOC(C)C1)n2C (stereo not drawn)	i
Nc1nc(C2CC(NC(=O)c3csc4c3CCCC4)C2)cc(=O)[nH]1 (stereo not drawn)	i
CC(=O)N1CCC(N2CCC[C@H]2c2nc(-c3ccc(-c4ccncc4)nc3)no2)CC1	i
CNc1c(NC(=O)NCCC(C)C)c(=O)oc2ccccc12	i
O=C(c1cccnc1)N1CCn2cc(C(=O)N3CCOCC3)nc2C1	i
O=C(CSc1nnc2ccc(-c3ccncc3)nn12)N1CCN(c2ccccc2)CC1	i
CC1(COCC2CC2)COc2ccc(C(=O)Nc3ccccc3)cc2N1 (stereo not drawn)	25.1µM*
Cc1c(C(=O)C(F)(F)F)c2ccccc2n1CCOc1ccccc1F	i
CCn1ccnc1CNC(=O)c1cc(OC)ccc1OC1CCN(C(=O)C2CC2)CC1	28.2µM*
CCc1cccc(NC(=O)Cn2nc3c4cc(F)ccc4n(Cc4cccc(C)c4)cc-3c2=O)c1	i
CN(C)CCNC(=O)Cc1c[nH]c2ncc(-c3ccccc3)cc12	35.5µM*
CCOc1cc(=O)n2c(c1C(=O)NC1CC1)CCCCC2	i
C[C@H]1[C@@H]2[C@@H](O)C([C@H](C)C(=O)N3CCCCC3)CC[C@@]2(C)CC[C@@H]1NC(=O)c1ccccn1 (stereo partly drawn)	i
Cc1ccccc1-c1cc(C(=O)NCC[S+](C)(=O)[O-])c2c(c1)N(C)CCO2	35.5µM*
Cc1cccc(C)c1-n1nnnc1SC(C(=O)N(C)C)c1ccccc1 (stereo not drawn)	i
CCN(C(=O)c1ccc(Cl)s1)C1CC1	i
O=C(c1cccnc1-c1nc2ccccc2s1)N1CCOCC1	i
Cc1ncoc1C(=O)NCC1Cn2cccc2CN1Cc1ccccc1 (stereo not drawn)	28.2µM*
CCCCNC(=S)Nc1cc(C)ccc1F	i
COc1ncccc1-c1cc(C(=O)N(C)CCN(C)C)c2c(c1)ncn2C	i
CCOC(=O)C1CCN(C(=O)c2cn3ccnc(-c4ccc(OC)cc4)c3n2)CC1	25.1µM*
Cc1nn(CC(=O)NCc2ccco2)c(=O)c2cc3ccccc3n12	i
SMILES	KDM5B inhibitor
COc1ccc(NC(=O)N2CCc3c(C(=O)Nc4ccc5c(c4)OCO5)cccc32)cc1	22.4µM*
Cc1ccccc1OCC(=O)OC1CCN(C)CC1	i
O=C(CCc1ncc(-c2ccc(F)cc2)o1)NCc1cccc(Cl)c1	i
O=C(NCCc1ccccc1)N(C1CCOCC1)C1CCN(Cc2ccccc2)CC1	i
Cc1c(C(=O)N2CCOCC2)cnn1-c1ccccc1F	i
COc1ccc(-c2nccn3cc(C(=O)NCc4nc5ccccc5n4C)nc23)cc1	7.94µM*
Cc1ccc(S(=O)(=O)N2CCc3nc4cc[nH]n4c(=O)c3C2)cc1C	25.1µM*
Cn1nc(C(=O)N2CCCCC2c2nc3ccccc3s2)c2ccccc2c1=O (stereo not drawn)	i
COCCn1ccc2c(C3=CCOCC3)nc(-c3cccc(C(N)=O)c3)cc21	31.6µM*
CCN(CC)S(=O)(=O)c1cccc(C(=O)OCc2nc3ccccc3nc2C)c1	i
O=C(CCl)NC(NC(=O)CCl)c1ccccc1	i
O=C(NCC1COCCO1)c1ccc(CN2CCC(N3CCCC3)CC2)[nH]c1=O (stereo not drawn)	28.2µM*
COc1cc2c(cc1OC)C(c1ccc(Cl)cc1)=NCC2	i
CCOc1ccc2nc(COc3ccc(C)cc3)[nH]c2c1	i
CN1CC(=O)N(C2CCC2)Cc2c1ncnc2N1CCN(c2ncccn2)CC1	i
COc1ccc(-c2nc3c(c(=O)[nH]2)CCN(C(=O)Nc2ccccc2Cl)C3)cc1	i
CCNC(=O)c1ccccc1OCc1ccc(Cl)cc1	i
COc1ccc(CCC(=O)NC2CC(=O)N(c3ccccc3)C2)cc1 (stereo not drawn)	i
CC(C)(C)c1ccc(/C=N/Nc2ccc(Cl)c(Cl)c2)cc1	i
Cc1nn2c(-c3ccco3)ccnc2c1-c1ccc(Cl)cc1	i
COc1ccc(-c2ccnc3nc(C(C)C)nn23)cc1	25.1µM*
CC1(C)CC(Nc2ncnc3ccccc23)CC(C)(C)N1	i

Screening data: PubChem, National Center for Advancing Translational Sciences (NCATS)
